Reference: PubChem BioAssay AID1159580 (chemical genetic matrix, 2015)
Several values for one entry are separate records, joined by “and”; a condition that tells them apart may be missing. Equal entries are not always repeated. Among all 5,500 compounds or so, about 2,000 (36%) were called active. Roughly 18% stayed inconclusive and do not appear here. Cut-off read from the data, not from the text of the source: active = normalized growth mostly below about 0.91 (no sharp cut-off); inconclusive = no clear call, values can overlap the other calls; inactive = mostly above about 0.92. This is one part of the list.

Assay: chemical genetic growth profiling, strain panel (AID 1159580);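 note: tested at 20 µM; growth read once vehicle control cultures reached saturation at 30 °C; 1 = growth at the plate median or of vehicle wells; lower values mean less growth of the strain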
Conditions: S. cerevisiae deletion strains, growth OD

Measured: normalized growth

NCCCNCCSP(=O)(O)O
inactive: locus YAL013W, strain DEP1, stronger effect = lower value 0.988 and 1.01 | locus YAL021C, strain ccr4, stronger effect = lower value 0.985 | locus YAL026C, strain drs2, stronger effect = lower value 0.976 | locus YAL030W, strain snc1, stronger effect = lower value 0.968 | locus YAL040C, strain CLN3, stronger effect = lower value 1 | locus YBL061C, strain skt5, stronger effect = lower value 0.97 | locus YBR009C, strain hhf1, stronger effect = lower value 0.988 | locus YBR021W, strain FUR4, stronger effect = lower value 0.967 | locus YBR023C, strain chs3, stronger effect = lower value 0.976 | locus YBR171W, strain sec66, stronger effect = lower value 0.96 | locus YBR229C, strain ROT2, stronger effect = lower value 1 | locus YBR231C, strain swc5, stronger effect = lower value 0.975 | locus YBR279W, strain paf1, stronger effect = lower value 0.995 | locus YCL011C, strain gbp2, stronger effect = lower value 0.957 | locus YCL016C, strain dcc1, stronger effect = lower value 0.982 | locus YCL029C, strain bik1, stronger effect = lower value 0.988 | locus YCL061C, strain MRC1, stronger effect = lower value 0.983 | locus YCL069W, strain vba3, stronger effect = lower value 0.994 | locus YCR088W, strain abp1, stronger effect = lower value 0.982 | locus YDL005C, strain med2, stronger effect = lower value 0.969 | locus YDL035C, strain GPR1, stronger effect = lower value 0.994 | locus YDL040C, strain nat1, stronger effect = lower value 0.987 | locus YDL074C, strain BRE1, stronger effect = lower value 0.993 | locus YDL101C, strain DUN1, stronger effect = lower value 0.984 | locus YDL134C, strain PPH21, stronger effect = lower value 0.994 | locus YDL185W, strain tfp1, stronger effect = lower value 0.944 | locus YDL192W, strain arf1, stronger effect = lower value 0.986 | locus YDR001C, strain nth1, stronger effect = lower value 0.977 | locus YDR069C, strain doa4, stronger effect = lower value 0.968 | locus YDR101C, strain arx1, stronger effect = lower value 1 | locus YDR137W, strain rgp1, stronger effect = lower value 0.968 | locus YDR150W, strain NUM1, stronger effect = lower value 0.949 | locus YDR159W, strain sac3, stronger effect = lower value 0.98 | locus YDR162C, strain NBP2, stronger effect = lower value 0.992 | locus YDR195W, strain ref2 0.989 | locus YDR297W, strain sur2, stronger effect = lower value 0.983 | locus YDR318W, strain mcm21, stronger effect = lower value 0.986 | locus YDR334W, strain swr1, stronger effect = lower value 0.933 | locus YDR335W, strain msn5, stronger effect = lower value 0.981 | locus YDR388W, stronger effect = lower value 1 | locus YDR392W, strain spt3, stronger effect = lower value 0.927 | locus YDR502C, strain sam2, stronger effect = lower value 0.993 | locus YEL003W, strain gim4, stronger effect = lower value 0.988 | locus YEL037C, strain rad23, stronger effect = lower value 0.981 | locus YEL061C, strain CIN8 (second series), stronger effect = lower value 0.972 | locus YEL061C, strain CIN8, stronger effect = lower value 0.998 | locus YER002W, strain NOP16, stronger effect = lower value 0.997 | locus YER015W, strain faa2, stronger effect = lower value 0.973 | locus YER016W, strain bim1, stronger effect = lower value 0.991 | locus YER110C, stronger effect = lower value 0.989 | locus YER111C, strain swi4, stronger effect = lower value 0.988 | locus YER155C, strain BEM2 (second series), stronger effect = lower value 0.983 | locus YER155C, strain BEM2, stronger effect = lower value 0.942 | locus YER167W, strain BCK2, stronger effect = lower value 0.991 | locus YFR010W, strain ubp6, stronger effect = lower value 0.957 | locus YGL078C, strain dbp3, stronger effect = lower value 0.987 | locus YGL086W, strain mad1, stronger effect = lower value 0.978 | locus YGL167C, strain pmr1, stronger effect = lower value 0.976 | locus YGL173C, strain kem1, stronger effect = lower value 0.944 | locus YGL227W, strain vid30, stronger effect = lower value 0.974 | locus YGL240W, strain doc1, stronger effect = lower value 0.984 | locus YGL248W, strain PDE1, stronger effect = lower value 1 | locus YGL253W, strain hxk2, stronger effect = lower value 0.989 | locus YGR078C, strain PAC10, stronger effect = lower value 0.984 | locus YGR135W, strain pre9, stronger effect = lower value 0.984 | locus YGR229C, strain SMI1, stronger effect = lower value 0.964 | locus YGR252W, strain gcn5, stronger effect = lower value 0.978 | locus YHR013C, strain ard1, stronger effect = lower value 0.981 | locus YHR027C, strain rpn1, stronger effect = lower value 0.959 | locus YHR030C, strain SLT2, stronger effect = lower value 0.993 | locus YHR079C, strain IRE1 (second series), stronger effect = lower value 0.991 | locus YHR094C, strain hxt1, stronger effect = lower value 0.979 | locus YHR129C, strain ARP1, stronger effect = lower value 0.999 | locus YHR142W, strain chs7, stronger effect = lower value 0.936 | locus YHR200W, strain rpn10, stronger effect = lower value 0.983 | locus YIL066C, strain RNR3, stronger effect = lower value 0.995 | locus YIL073C, strain SPO22, stronger effect = lower value 0.941 | locus YIL125W, strain kgd1, stronger effect = lower value 1 | locus YIR030C, strain dcg1, stronger effect = lower value 0.998 | locus YJL092W, strain hpr5, stronger effect = lower value 0.979 | locus YJL095W, strain BCK1 (second series), stronger effect = lower value 0.983 | locus YJL095W, strain BCK1, stronger effect = lower value 1.02 | locus YJL115W, strain asf1, stronger effect = lower value 0.955 | locus YJL129C, strain trk1, stronger effect = lower value 1 | locus YJL134W, strain LCB3, stronger effect = lower value 0.989 | locus YJL154C, strain vps35, stronger effect = lower value 0.972 | locus YJL164C, strain tpk1, stronger effect = lower value 0.992 | locus YJL166W, strain qcr8, stronger effect = lower value 0.956 | locus YJL168C, strain set2, stronger effect = lower value 1 | locus YJL187C, strain SWE1 (second series), stronger effect = lower value 0.99 | locus YJL187C, strain SWE1, stronger effect = lower value 0.982 | locus YJR043C, strain POL32, stronger effect = lower value 0.994
